Data reported in PubChem BioAssay AID1159580 (chemical genetic matrix, 2015).
Among all 5,500 compounds or so, about 2,000 (36%) were called active. Inconclusive results (about 18%) are left out. Cut-off read from the data, not from the text of the source: active = normalized growth mostly below about 0.91 (no sharp cut-off); inconclusive = no clear call, values can overlap the other calls; inactive = mostly above about 0.92. Some of the results follow.

Experiment: chemical genetic growth profiling, strain panel (AID 1159580);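 note: tested at 20 µM; growth read once vehicle control cultures reached saturation at 30 °C; 1 = growth at the plate median or of vehicle wells; lower values mean less growth of the strain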
Details: S. cerevisiae deletion strains, growth OD

Measured: normalized growth

CC1(C)Oc2ccc3ccc(=O)oc3c2CC1O (centres undefined)
inactive: locus YAL013W, strain DEP1, hits give low values 0.994 | locus YAL021C, strain ccr4, hits give low values 1 | locus YAL026C, strain drs2, hits give low values 0.967 | locus YAL030W, strain snc1, hits give low values 0.972 | locus YBL061C, strain skt5, hits give low values 0.971 | locus YBR009C, strain hhf1, hits give low values 0.94 | locus YBR021W, strain FUR4, hits give low values 1.02 | locus YBR023C, strain chs3, hits give low values 0.984 | locus YBR171W, strain sec66, hits give low values 0.976 | locus YBR229C, strain ROT2, hits give low values 0.998 | locus YBR231C, strain swc5, hits give low values 0.976 | locus YBR279W, strain paf1, hits give low values 0.987 | locus YCL011C, strain gbp2, hits give low values 0.963 | locus YCL016C, strain dcc1, hits give low values 0.988 | locus YCL029C, strain bik1, hits give low values 1.01 | locus YCL061C, strain MRC1, hits give low values 0.989 | locus YCL069W, strain vba3, hits give low values 0.968 | locus YCR088W, strain abp1, hits give low values 0.986 | locus YDL005C, strain med2, hits give low values 0.975 | locus YDL035C, strain GPR1, hits give low values 0.991 | locus YDL040C, strain nat1, hits give low values 0.979 | locus YDL074C, strain BRE1, hits give low values 1.01 | locus YDL101C, strain DUN1, hits give low values 0.995 | locus YDL134C, strain PPH21, hits give low values 0.974 | locus YDL185W, strain tfp1, hits give low values 1.02 | locus YDL192W, strain arf1, hits give low values 1.02 | locus YDR001C, strain nth1, hits give low values 0.97 | locus YDR069C, strain doa4, hits give low values 0.957 | locus YDR101C, strain arx1, hits give low values 1.02 | locus YDR137W, strain rgp1, hits give low values 0.99 | locus YDR150W, strain NUM1, hits give low values 1.01 | locus YDR159W, strain sac3, hits give low values 0.922 | locus YDR162C, strain NBP2, hits give low values 0.978 | locus YDR195W, strain ref2 0.971 | locus YDR297W, strain sur2, hits give low values 0.971 | locus YDR318W, strain mcm21, hits give low values 0.977 | locus YDR334W, strain swr1, hits give low values 0.982 | locus YDR335W, strain msn5, hits give low values 0.993 | locus YDR388W, hits give low values 1 | locus YDR392W, strain spt3, hits give low values 0.91 | locus YDR502C, strain sam2, hits give low values 0.994 | locus YEL003W, strain gim4, hits give low values 0.977 | locus YEL037C, strain rad23, hits give low values 0.982 | locus YEL061C, strain CIN8 (second series), hits give low values 0.977 | locus YEL061C, strain CIN8, hits give low values 0.992 | locus YER015W, strain faa2, hits give low values 0.968 | locus YER016W, strain bim1, hits give low values 0.996 | locus YER110C, hits give low values 1.01 | locus YER111C, strain swi4, hits give low values 0.982 | locus YER155C, strain BEM2 (second series), hits give low values 0.956 | locus YER155C, strain BEM2, hits give low values 1.01 | locus YER167W, strain BCK2, hits give low values 0.978 | locus YFR010W, strain ubp6, hits give low values 0.972 | locus YGL078C, strain dbp3, hits give low values 0.999 | locus YGL086W, strain mad1, hits give low values 1.04 | locus YGL167C, strain pmr1, hits give low values 0.961 | locus YGL173C, strain kem1, hits give low values 0.975 | locus YGL227W, strain vid30, hits give low values 0.97 | locus YGL240W, strain doc1, hits give low values 0.97 | locus YGL248W, strain PDE1, hits give low values 0.998 | locus YGL253W, strain hxk2, hits give low values 1 | locus YGR078C, strain PAC10, hits give low values 0.999 | locus YGR135W, strain pre9, hits give low values 0.978 | locus YGR252W, strain gcn5, hits give low values 0.928 | locus YHR013C, strain ard1, hits give low values 0.943 | locus YHR027C, strain rpn1, hits give low values 0.973 | locus YHR030C, strain SLT2, hits give low values 1 | locus YHR079C, strain IRE1 (second series), hits give low values 1 | locus YHR094C, strain hxt1, hits give low values 1.02 | locus YHR129C, strain ARP1, hits give low values 1 | locus YHR142W, strain chs7, hits give low values 0.996 | locus YHR200W, strain rpn10, hits give low values 1.01 | locus YIL066C, strain RNR3, hits give low values 1 | locus YIL073C, strain SPO22, hits give low values 1.02 | locus YIL125W, strain kgd1, hits give low values 1.02 | locus YIR030C, strain dcg1, hits give low values 1.01 | locus YJL092W, strain hpr5, hits give low values 0.989 | locus YJL095W, strain BCK1 (second series), hits give low values 0.996 | locus YJL095W, strain BCK1, hits give low values 0.986 | locus YJL115W, strain asf1, hits give low values 0.984 | locus YJL129C, strain trk1, hits give low values 0.977 | locus YJL134W, strain LCB3, hits give low values 1 | locus YJL154C, strain vps35, hits give low values 0.978 | locus YJL164C, strain tpk1, hits give low values 1.01 | locus YJL166W, strain qcr8, hits give low values 0.989 | locus YJL168C, strain set2, hits give low values 1.01 | locus YJL187C, strain SWE1 (second series), hits give low values 1.01 | locus YJL187C, strain SWE1, hits give low values 0.976 | locus YJR043C, strain POL32, hits give low values 0.995 | locus YKL009W, strain mrt4, hits give low values 1.01 | locus YKL068W, hits give low values 0.998 | locus YKL085W, strain MDH1 (second series), hits give low values 1.01 | locus YKL085W, strain MDH1, hits give low values 1.01 | locus YKL160W, strain elf1, hits give low values 1.02 | locus YKR001C, strain vps1, hits give low values 1.03 | locus YKR026C, strain gcn3, hits give low values 0.957 | locus YKR091W, strain srl3, hits give low values 0.965 | locus YLL001W, strain dnm1, hits give low values 0.987 | locus YLL026W, hits give low values 0.977 | locus YLL041C, strain sdh2, hits give low values 0.989 | locus YLR027C, strain aat2, hits give low values 0.982 | locus YLR039C, strain RIC1, hits give low values 0.998 | locus YLR058C, strain SHM2, hits give low values 0.992 | locus YLR102C, strain apc9, hits give low values 1.01 | locus YLR221C, strain rsa3, hits give low values 0.994 | locus YLR258W, strain gsy2, hits give low values 0.971 | locus YLR262C, strain YPT6 (second series), hits give low values 0.989 | locus YLR262C, strain YPT6, hits give low values 0.956 | locus YLR268W, strain sec22, hits give low values 1.05 | locus YLR320W, strain mms22, hits give low values 0.998 | locus YLR330W, strain CHS5, hits give low values 1 | locus YLR342W, strain FKS1 (second series), hits give low values 1.02 | locus YLR342W, strain FKS1, hits give low values 0.973 | locus YLR357W, strain rsc2, hits give low values 0.961 | locus YLR370C, strain arc18, hits give low values 0.976 | locus YLR371W, strain rom2, hits give low values 1.01 | locus YLR384C, strain iki3, hits give low values 0.976 | locus YLR418C, strain cdc73, hits give low values 0.978 | locus YML016C, strain PPZ1, hits give low values 1 | locus YML032C, strain rad52, hits give low values 0.976 | locus YML120C, strain ndi1, hits give low values 0.988 | locus YML124C, strain tub3, hits give low values 0.994 | locus YMR058W, strain fet3, hits give low values 0.979 | locus YMR078C, strain ctf18, hits give low values 1.02 | locus YMR125W, strain sto1, hits give low values 0.935 | locus YMR129W, hits give low values 0.966 | locus YMR205C, strain PFK2, hits give low values 0.941 | locus YMR223W, strain ubp8, hits give low values 0.996 | locus YMR231W, strain pep5, hits give low values 0.977 | locus YMR307W, strain GAS1, hits give low values 1.04 | locus YNL067W, strain RPL9B, hits give low values 1 | locus YNL071W, strain lat1, hits give low values 0.988 | locus YNL209W, strain ssb2, hits give low values 0.965 | locus YNL233W, strain BNI4, hits give low values 1 | locus YNL248C, strain rpa49, hits give low values 1.02 | locus YNL250W, strain rad50, hits give low values 1.01 | locus YNL271C, strain bni1, hits give low values 1.01 | locus YNL298W, strain CLA4, hits give low values 1 | locus YNL307C, strain MCK1, hits give low values 1.02 | locus YNL322C, strain KRE1 (second series), hits give low values 0.967 | locus YNR049C, strain mso1, hits give low values 0.97 | locus YNR052C, strain pop2, hits give low values 1.02 | locus YOL006C, strain TOP1, hits give low values 1.02 | locus YOL012C, strain htz1 0.905 | locus YOL147C, strain pex11, hits give low values 1 | locus YOR001W, strain rrp6, hits give low values 1.02 | locus YOR061W, strain CKA2, hits give low values 1 | locus YOR069W, strain VPS5, hits give low values 1 | locus YOR070C, strain gyp1, hits give low values 0.987 | locus YOR080W, strain dia2, hits give low values 0.975 | locus YOR083W, strain WHI5, hits give low values 1.03 | locus YOR106W, strain vam3, hits give low values 0.995 | locus YOR136W, strain idh2, hits give low values 1.01 | locus YOR144C, strain elg1, hits give low values 1 | locus YOR184W, strain ser1, hits give low values 0.988 | locus YOR265W, strain rbl2, hits give low values 0.987 | locus YOR270C, strain vph1, hits give low values 1.02 | locus YOR290C, strain snf2, hits give low values 0.924 | locus YOR316C, strain cot1, hits give low values 1 | locus YPL051W, strain arl3, hits give low values 1.02 | locus YPL078C, strain atp4, hits give low values 1 | locus YPL106C, strain sse1, hits give low values 0.95 | locus YPL240C, strain hsp82, hits give low values 0.974 | locus YPL241C, strain CIN2, hits give low values 0.996 | locus YPR119W, strain clb2, hits give low values 0.997 | locus YPR141C, strain kar3, hits give low values 1.01 | locus YPR163C, strain tif3, hits give low values 1.01 | locus YPR167C, strain met16, hits give low values 1 | strain wtn01, hits give low values 1.05
